Laboratory results as given in PubChem BioAssay (NCATS).
Values joined by “and” are separate entries in the source; they are usually repeats but may differ in a detail not shown here. Identical values can stand only once. Records with an inconclusive call do not appear. The source holds several records for some structures; these can differ, active in one and inactive in another. Active and inactive are the calls of the source. Calls come from the whole dose curve; as a rule, active = well fitted inhibition curve with a large enough effect; inconclusive = small, poorly fitted or top-dose-only effect; inactive = flat fitted curve, though single readings scatter.

Assays:
PC15 = assay: qHTS profiling for inhibitors of Plasmodium falciparum proliferation (AID 504749); settings: P. falciparum in erythrocytes, SYBR Green DNA, 72 h; series mostly up to 28.7 µM
Summary of the method: (§1)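 Parasite proliferation within erythrocytes, 72 h exposure. Endpoint: SYBR Green I fluorescence after overnight lysis at room temperature. Controls: 0.29 uM artemisinin, DMSO.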

PC26 = assay: as above; settings: P. falciparum in erythrocytes, SYBR Green DNA, 72 h; series mostly up to 28.7 µM
Summary of the method: as §1

PC49 = assay: as above; settings: P. falciparum in erythrocytes, SYBR Green DNA, 72 h; series mostly up to 28.7 µM
Summary of the method: as §1

SC27B = assay: as above; settings: P. falciparum in erythrocytes, SYBR Green DNA, 72 h; series mostly up to 28.7 µM
Summary of the method: as §1

TAB113 = assay: as above; settings: P. falciparum in erythrocytes, SYBR Green DNA, 72 h; series mostly up to 28.7 µM
Summary of the method: as §1

TAB165 = assay: as above; settings: P. falciparum in erythrocytes, SYBR Green DNA, 72 h; series mostly up to 28.7 µM
Summary of the method: as §1

CRL-7250 [1] = assay: Cytotoxic Profiling of Annotated Libraries Using Quantitative High-Throughput Screening (AID 1296008); settings: Five cell lines viability, CellTiter-Glo ATP luminescence, 48-72 h; max response: stronger effect = lower value; for max response: % is set by controls: 0 for no effect and ±100 for the full control effect
Summary of the method: (§2)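 Compounds were pin-transferred onto cells and incubated 48 or 72 hr at 37 degree Celsius, 95% humidity. CellTiter-Glo was added, plates sat 10 min at room temperature, then ATP-coupled luminescence was imaged as the viability read-out.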

HEK293 = assay: as above; settings: Five cell lines viability, CellTiter-Glo ATP luminescence, 48-72 h; max response: stronger effect = lower value
Summary of the method: as §2

HaCat [2] = assay: as above; settings: Five cell lines viability, CellTiter-Glo ATP luminescence, 48-72 h; max response: stronger effect = lower value
Summary of the method: as §2

KB-3-1 = assay: as above; settings: Five cell lines viability, CellTiter-Glo ATP luminescence, 48-72 h; max response: stronger effect = lower value
Summary of the method: as §2

NIH3T3 = assay: as above; settings: Five cell lines viability, CellTiter-Glo ATP luminescence, 48-72 h; max response: stronger effect = lower value
Summary of the method: as §2

HACAT [3] = assay: qHTS assay to identify novel small-molecules to repurpose for Merkel cell carcinoma treatment (AID 1296009); settings: MCC and control cell lines, CellTiter-Glo viability, 72 h; at 44.8 µM (top of the series) unless noted; for activity change, negative = cytotoxicity: % is set by controls: 0 for no effect and ±100 for the full control effect
Summary of the method: (§3)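 qHTS format: cells treated with library compounds in DMSO across 8 (NPC) or 11 (MIPE) concentrations. Readout after 72 hr at 37 degree celsius was CellTiter-Glo luminescence.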

MCC-13 = assay: as above; settings: MCC and control cell lines, CellTiter-Glo viability, 72 h; series mostly up to 46 µM
Summary of the method: as §3

MCC-26 = assay: as above; settings: MCC and control cell lines, CellTiter-Glo viability, 72 h; series mostly up to 46 µM
Summary of the method: as §3

MKL-1 = assay: as above; settings: MCC and control cell lines, CellTiter-Glo viability, 72 h; series mostly up to 46 µM
Summary of the method: as §3

MKL-2 = assay: as above; settings: MCC and control cell lines, CellTiter-Glo viability, 72 h; series mostly up to 46 µM
Summary of the method: as §3

TAB109 = assay: qHTS profiling for inhibitors of Plasmodium falciparum proliferation (AID 504749); settings: P. falciparum in erythrocytes, SYBR Green DNA, 72 h; series mostly up to 28.7 µM
Summary of the method: as §1

W2 = assay: as above; settings: P. falciparum in erythrocytes, SYBR Green DNA, 72 h; series mostly up to 28.7 µM
Summary of the method: as §1

HEK293T = assay: qHTS assay to identify novel small-molecules to repurpose for Merkel cell carcinoma treatment (AID 1296009); settings: MCC and control cell lines, CellTiter-Glo viability, 72 h; at 44.8 µM (top of the series); for activity change, negative = cytotoxicity: % is set by controls: 0 for no effect and ±100 for the full control effect
Summary of the method: as §3

CRL-7250 [4] = assay: as above; settings: MCC and control cell lines, CellTiter-Glo viability, 72 h; series mostly up to 44.8 µM
Summary of the method: as §3
Note: nearly all actives have a fitted effect of over 60% in size.
Potency is the fitted concentration of half-maximal effect.

C#CCOC(C(=O)OCCN(C)C)(c1ccccc1)c1ccccc1
inactive: Potency (PC15) | Potency (PC26) | Potency (PC49) | Potency (SC27B) | Potency (TAB113) | Potency (TAB165) | max response (CRL-7250 [1]) -6.32% | max response (HEK293) -8.54% | outcome (HaCat [2]) | max response (KB-3-1) -0.159% | outcome (NIH3T3) | outcome (HACAT [3]) | Potency (MCC-13) | Potency (MCC-26) | Potency (MKL-1) | Potency (MKL-2)

CCOP(=S)(OCC)Oc1cc(C)nc(C(C)C)n1
inactive: Potency (PC15) | Potency (PC26) | Potency (PC49) | Potency (SC27B) | Potency (TAB109) | Potency (TAB113) | Potency (TAB165) | Potency (W2) | max response (CRL-7250 [1]) 1.07% | outcome (HEK293) | max response (HaCat [2]) 0.572% | max response (KB-3-1) 7.03% | max response (NIH3T3) -12% | outcome (HEK293T) | Potency (MCC-13) | Potency (MCC-26) | Potency (MKL-1) | Potency (MKL-2)

Cc1ccc2c(c1)C1CN(C)CCC1N2 (stereo unspecified)
inactive: max response (CRL-7250 [1]) -0.945% | max response (HEK293) 1.62% | outcome (HaCat [2]) | max response (KB-3-1) -4.81% | outcome (NIH3T3) | outcome (HACAT [3]) inactive [at 17.4 µM] | Potency (MCC-13) | Potency (MKL-1) | Potency (MKL-2)

N[C@@H]1C[C@H]1c1ccccc1
inactive: max response (CRL-7250 [1]) -2.94% | max response (HEK293) -4.85% | outcome (HaCat [2]) | max response (KB-3-1) -0.335% | max response (NIH3T3) 3.17% | outcome (HACAT [3]) | Potency (MCC-13) | Potency (MKL-1) | Potency (MKL-2)

NCC(CC(=O)O)c1ccc(Cl)cc1 (stereo unspecified)
inactive: Potency (PC15) | Potency (PC26) | Potency (PC49) | Potency (SC27B) | Potency (TAB109) | Potency (TAB113) | Potency (TAB165) | Potency (W2) | max response (CRL-7250 [1]) 2.02% | max response (HEK293) -1.23% | outcome (HaCat [2]) | max response (KB-3-1) 2.79% | max response (NIH3T3) 0.0761% | outcome (HACAT [3]) inactive [at 0.588 µM] | activity change, negative = cytotoxicity (MCC-13) -6.05% [at 0.597 µM] | activity change, negative = cytotoxicity (MKL-1) -6.57% [at 0.597 µM] | activity change, negative = cytotoxicity (MKL-2) -11.6% [at 0.597 µM]

CCOC(=O)[C@H](CCc1ccccc1)N[C@@H](C)C(=O)N1Cc2cc(OC)c(OC)cc2C[C@H]1C(=O)O
inactive: outcome (CRL-7250 [4])

O=NN(CCCl)C(=O)NC1CCCCC1
inactive: outcome (CRL-7250 [4])

CC(=O)[C@H]1CC[C@H]2[C@@H]3CC[C@H]4C[C@H](O)CC[C@]4(C)[C@H]3C(=O)C[C@]12C
inactive: Potency (PC15) | Potency (PC26) | Potency (PC49) | Potency (SC27B) | Potency (TAB109) | Potency (TAB113) | Potency (TAB165) | Potency (W2) | max response (CRL-7250 [1]) -2.84% | max response (HaCat [2]) 0.502% | max response (KB-3-1) -4.21% | outcome (NIH3T3) | Potency (MCC-13) | Potency (MCC-26) | Potency (MKL-1) | Potency (MKL-2)

C[C@]12CCC(=O)C(O)=C1CC[C@@H]1[C@@H]2CC[C@]2(C)C(=O)CC[C@@H]12
inactive: max response (CRL-7250 [1]) -13.2% | max response (HaCat [2]) -15.5% | max response (KB-3-1) -15.7% | max response (NIH3T3) -5.78% | Potency (MCC-13) | Potency (MKL-1) | Potency (MKL-2)

CO/N=C1\CN(c2nc3c(cc2F)c(=O)c(C(=O)O)cn3C2CC2)CC1CN (stereo unspecified)
inactive: outcome (CRL-7250 [4])

CO[C@]12CC[C@@]3(C[C@@H]1[C@](C)(O)C(C)(C)C)[C@@H]1Cc4ccc(O)c5c4[C@@]3(CCN1CC1CC1)[C@H]2O5
active: Potency (HEK293) 21.5 µM | Potency (MCC-13) 53.9 µM | Potency (MKL-2) 34 µM

C[C@@H]1[C@@H](CC(C[C@H]2O[C@@H]3O[C@]4(C)CC[C@@H]5[C@H](C)CC[C@@H]([C@H]2C)[C@@]35OO4)C[S+](=O)([O-])c2ccc(COC(=O)N(C)C)cc2)O[C@@H]2O[C@]3(C)CC[C@H]4[C@H](C)CC[C@@H]1[C@@]24OO3 (stereo partly specified)
inactive: Potency (MCC-26)
active: Potency (KB-3-1) 1.32 µM | Potency (MKL-1) 1.18 µM | Potency (MKL-2) 0.59 µM

Cc1cnc(C(=O)NCCc2ccc(S(=O)(=O)NC(=O)NC3CCCCC3)cc2)cn1
inactive: outcome (CRL-7250 [4])

CN(CCOc1ccc(NS(C)(=O)=O)cc1)CCc1ccc(NS(C)(=O)=O)cc1
inactive: outcome (CRL-7250 [4])

Cc1ccc(S(=O)(=O)N[C@@H](CCCCN)C(=O)CCl)cc1
active: Potency (TAB109) 11.2 µM
inactive: Potency (PC15) | Potency (PC26) | max response (CRL-7250 [1]) 3.77% | outcome (HaCat [2]) | max response (KB-3-1) 32.5% | outcome (NIH3T3) | outcome (HACAT [3]) | Potency (MCC-13) | Potency (MCC-26) | Potency (MKL-1) | Potency (MKL-2)

Cc1sc2c(c1C)C(c1ccc(Cl)cc1)=N[C@@H](CC(=O)OC(C)(C)C)c1nnc(C)n1-2
active: Potency (CRL-7250 [1]) 0.372 µM | Potency (HEK293) 0.526 µM | Potency (MKL-1) 5.9 µM | Potency (MKL-2) 0.264 µM

CC(O)(CS(=O)(=O)c1ccc(F)cc1)C(=O)Nc1ccc(C#N)c(C(F)(F)F)c1 (stereo unspecified)
inactive: outcome (CRL-7250 [1]) | outcome (HaCat [2]) | max response (KB-3-1) 4.8% and -10.6% | max response (NIH3T3) 2.23% | outcome (NIH3T3) | outcome (CRL-7250 [4]) | outcome (HACAT [3])
active: Potency (MKL-2) 4.18 µM

Oc1cc(Cl)ccc1Oc1ccc(Cl)cc1Cl
44.2 µM (active) and inactive: Potency (MCC-13)
active: Potency (PC15) 7.08 µM | Potency (PC26) 7.57 µM | Potency (PC49) 12.6 µM | Potency (SC27B) 4.47 µM | Potency (TAB109) 10 µM | Potency (TAB113) 4.47 µM | Potency (TAB165) 3.55 µM | Potency (W2) 3.38 µM | Potency (CRL-7250 [1]) 39.4 µM | Potency (HEK293) 22.1 µM | Potency (MKL-2) 24.8 µM
inactive: max response (KB-3-1) 3.49%

NNCCc1ccccc1
inactive: outcome (CRL-7250 [4])

COc1ccc2c(c1OC)CN1CCc3cc4c(cc3C1C2)OCO4 (stereo unspecified)
active: Potency (HEK293) 9.44 µM and 935 nM | Potency (MKL-1) 11.9 µM | Potency (MKL-2) 20.9 µM
inactive: max response (HaCat [2]) 1.37% | outcome (HaCat [2]) | max response (KB-3-1) -7.53% and -10% | max response (NIH3T3) -8.93% | outcome (HACAT [3]) | Potency (MCC-13) | Potency (MCC-26)

COC[C@@H](NC(C)=O)C(=O)NCc1ccccc1
inactive: max response (HEK293) -4.08% | outcome (HaCat [2]) | max response (KB-3-1) 8.88% | max response (NIH3T3) 2.94% | outcome (HACAT [3]) | Potency (MCC-13) | Potency (MCC-26) | Potency (MKL-1) | Potency (MKL-2)

O=C1NCN(c2ccccc2)C12CCN(CC1COc3ccccc3O1)CC2 (stereo unspecified)
inactive: Potency (PC15) | Potency (PC26) | Potency (PC49) | Potency (SC27B) | Potency (TAB109) | Potency (TAB113) | Potency (TAB165) | max response (CRL-7250 [1]) -15.4% | max response (HaCat [2]) 4.17% | max response (KB-3-1) -9.57% | max response (NIH3T3) -1.57% | Potency (MCC-13) | Potency (MCC-26) | Potency (MKL-1) | Potency (MKL-2)
